Most compounds without a hit are left out; they make up all but 12% or so of the library.
G9a block: inhibitors of human histone lysine methyltransferase G9a; G9a H3K9 monomethylation, AlphaScreen, 2 h; Potency, µM (doses to about 102 µM), for inactives: at the highest dose activity, negative = inhibition, most hits filed as inhibitors; 350,000 tested, 8.8% active; AID 504332; also: % is scaled to controls: 0 for no effect and ±100 for the full control effect; nearly all actives have a fitted effect of over 75% in size
Target sequence (Q96KQ7 913-1193 limits assumed): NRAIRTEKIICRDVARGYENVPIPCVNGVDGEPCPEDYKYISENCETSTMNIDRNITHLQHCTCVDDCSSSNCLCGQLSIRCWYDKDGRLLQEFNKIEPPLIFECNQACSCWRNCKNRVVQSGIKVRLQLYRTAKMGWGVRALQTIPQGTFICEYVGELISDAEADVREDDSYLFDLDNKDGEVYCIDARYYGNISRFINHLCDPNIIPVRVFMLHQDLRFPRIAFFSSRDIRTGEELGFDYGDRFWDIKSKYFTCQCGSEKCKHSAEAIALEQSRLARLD
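G9a (20 nM) preincubated 15 min RT with compounds, then 500 nM biotinylated H3K9 peptide and 20 uM SAM added; 2 h RT reaction. Monomethyl-H3K9 product detected by AlphaScreen with anti-H3K9me1 antibody, streptavidin donor and anti-rabbit IgG acceptor beads.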
L3MBTL1 inh: blocks human L3MBTL1; AlphaScreen L3MBTL1–H3K9me1 peptide binding; 230,000 tested, 0.66% active; Potency, µM (doses to about 57.1 µM), inactives show top-dose activity, negative = inhibition, usual class: inhibitors; also: % is scaled to controls: 0 for no effect and ±100 for the full control effect; nearly all actives have a fitted effect of over 60% in size
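L3MBTL1 (50 nM) pre-complexed 30 min with biotinylated H3(1-15)K9me1 peptide (75 nM), then compounds added for 30 min at room temperature; AlphaScreen streptavidin donor/nickel chelate acceptor beads (10 ug/mL final) read after 30 min dark incubation.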
Sfp inh: Sfp phosphopantetheinyl transferase inhibition; Biochemical Sfp PPTase activity, qHTS; Potency, µM, without a hit: largest response in the series, negative = inhibition, hits mostly inhibitors; Q9F4F7; 310,000 tested, 3.5% active;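 also: the enzyme is Sfp with the accession as filed and its product quenches rhodamine fluorescence; 0% = enzyme reaction without inhibitor and -100% = no enzyme wells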
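Fluorescence-quenching assay with 15 nM Sfp, 5 uM rhodamine-CoA and 12.5 uM BHQ-2-labelled ybbR peptide in pH 7.6 Hepes/MgCl2 buffer. Enzyme was pre-incubated with compound for 15 min at room temperature. Rate was taken from the 30-min fluorescence change (525/598 nm).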
HP1b binding inh: blocks HP1-beta chromodomain binding to methylated histone tails. AlphaScreen HP1-beta / biotin-H3K9me3 peptide binding. P83916. Potency, µM (highest dose often 114 µM), for the others: at the top dose activity change, negative = inhibition, most hits filed as inhibitors. AID 540317. 390,000 tested, 0.56% active; also: nearly all actives have a fitted effect of over 70% in size
Target sequence (P83916 whole entry, looked up): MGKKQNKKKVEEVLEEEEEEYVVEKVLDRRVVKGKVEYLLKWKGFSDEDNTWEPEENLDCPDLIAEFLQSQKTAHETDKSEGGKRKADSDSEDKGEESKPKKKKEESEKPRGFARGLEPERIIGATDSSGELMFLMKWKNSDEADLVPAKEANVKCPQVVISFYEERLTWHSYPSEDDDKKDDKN
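AlphaScreen: HP1-beta (50 nM) preformed 30 min with biotin-H3(1-18)K9me3 peptide (50 nM) in PBS pH 7.4, 0.01% Tween-20. Compound added for 30 min at RT, then streptavidin donor/nickel chelate acceptor beads (10 ug/mL) for 30 min.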
BAZ2B block: blocks human BAZ2B; AID 504333; Q9UIF8; Potency, µM (series often up to 114 µM), without a hit: top-dose activity change, negative = inhibition, most hits filed as inhibitors; 360,000 tested, 4.4% active; AlphaScreen BAZ2B-H3K14Ac peptide displacement; also: % is scaled to controls: 0 for no effect and ±100 for the full control effect; nearly all actives have a fitted effect of over 60% in size
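BAZ2B 50 nM plus b-H3(5-23)K14Ac 50 nM, PBS pH 7.4/0.01% Tween-20, 30 min RT; compound added (max 110 uM), 30 min RT; streptavidin donor/Ni-chelate acceptor beads 10 ug/mL final, 20 min dark; AlphaScreen read.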
JMJD2A Tudor inh: JMJD2A Tudor domain (human) inhibition; AlphaScreen JMJD2A-Tudor / H3K4me3 peptide binding; AID 504339; 390,000 tested, 4.4% active; O75164; Potency, µM (titrated, usually from 114 µM), for the others: at the highest dose activity change, negative = inhibition, hits mostly inhibitors; also: % is scaled to controls: 0 for no effect and ±100 for the full control effect; nearly all actives have a fitted effect of over 50% in size
* = called active by the depositor; u = inconclusive; x = not tested or not shown; ! = not active in a repeat; [ ] = remark or other dose. Calls follow the shape of the dose curve; as a rule, active = well fitted curve in the direction sought with a large enough effect; inconclusive = small, poorly fitted or top-dose-only effect, or another doubt; inactive = no such curve, though single readings can be large; an effect the other way counts as inactive or inconclusive. Potency is read from the fitted curve at half-maximal effect.

SMILES	G9a block	L3MBTL1 inh	Sfp inh	HP1b binding inh	BAZ2B block	JMJD2A Tudor inh
c1cc2cc(c1)C[n+]1ccc(c3ccccc31)NCc1ccc(cc1)CNc1cc[n+](c3ccccc13)C2	x	x	2%	x	x	x
C/C(=C\[C@@H](N)C(=O)O)CP(=O)(O)O	x	x	12%	x	x	x
Cc1c(N=Nc2c(O)[nH]c(=S)[nH]c2=O)c(=O)n(-c2ccccc2)n1C	2µM*	u	45µM*	27%	4.5µM*	13µM*
CCCCCC1C(=O)O[C@H](C)[C@@H](NC(=O)c2cccc(NC=O)c2O)C(=O)OC(C)C1OC(=O)CC(C)C (some centres undefined)	x	x	17%	x	x	x
Cc1ccc(N2C(=O)/C(=C/c3ccc(CN(CCC#N)S(C)(=O)=O)o3)C(=O)NC2=S)cc1	7.9µM*	32µM*	20µM*	50µM*	50µM*	18µM*
CCCN1CCc2cc(O)cc3c2C1Cc1ccc(O)c(O)c1-3 (centres undefined)	0.32µM*	x	35µM*	x	x	x
CCCCN1C(=O)NC(=O)C2(Cc3cc(C)ccc3N(C)C2)C1=O (centres undefined)	u	x	u	31%	-7%	-16%
COC(=O)[C@@]1(OC)C[C@@H]2O[C@@]1(C)n1c3ccccc3c3c4c(c5c6ccccc6n2c5c31)C(=O)N(C)C4	-4%[12.7 µM]	x	10%	x	x	x
CCCCCCCSc1cc(OC)c(CCNC)cc1OC	22µM*	-2%	u	u	20µM*	45µM*
CCC1Nc2ncnc(N3CCN(c4ccccn4)CC3)c2N(Cc2ccc(Br)cc2)C1=O (centres undefined)	x	0%	x	1%	x	79µM*
O=C1NC(=O)N(c2ccc3c(c2)OCO3)C(=O)/C1=C\c1ccc(-c2ccccc2C(=O)O)o1	10µM*	u	50µM*	u	79µM*	32µM*
FC(F)(F)c1ccc(CNCCc2ccc3c(c2)OCO3)cc1	22µM*	x	79µM*	-19%	79µM*	56µM*
CC1CC[C@@]2(OC1)OC1C(O)C3C4CC[C@H]5CC(O[C@@H]6O[C@@H](CO)[C@H](OC7OC(CO)C(O)C(OC8OCC(O)C(O)[C@H]8O)[C@@H]7O[C@@H]7OC(CO)[C@H](O)[C@@H](O[C@@H]8OC(CO)C(O)C(O)C8O)C7O)C(O)C6O)C(O)C[C@]5(C)C4CC[C@]3(C)C1C2C (some centres undefined)	5%[2.33 µM]	x	2%	x	x	x
CC1=C(C(=O)O)N2C(=O)C(NC(=O)Cc3ccccc3)C2SC1 (centres undefined)	10µM*	x	10µM*	42%	-29%	8%
Cc1ccnc(-n2c(C)cc(C=C3C(=O)N(C)C(=S)N(C)C3=O)c2C)c1	32µM*	-6%	50µM*	u	u	u
COc1ccc(NS(=O)(=O)c2ccc(OCC(=O)N3CCN(C)CC3)cc2)cc1Cl	79µM*	x	15%	57%	-19%	-4%
CCN(CC)C(=O)Cn1cc(S(=O)(=O)CC(=O)NCc2ccc(C)cc2)c2ccccc21	x	x	x	46%	x	-3%
CC(C)[N+](C)(CCC(C(N)=O)(c1ccccc1)c1ccccc1)C(C)C	-74%[2.33 µM]	x	-74%	u	-18%	25µM*
C=C[C@@H]1CN2CC[C@H]1C[C@H]2[C@H](O)c1ccnc2ccccc12	6%[59 µM]	x	18%	x	x	x
COc1cc2c(cc1O)C[C@H]1NCCc3cc4c(c-2c31)OCO4	u	35µM*	-7%	-2%	22µM*	22µM*
Nc1ccc(Br)cc1	x	x	x	4%	x	-9%
Cc1cc(C)cc(OCCOc2cccc(C=C3C(=O)NC(=O)NC3=O)c2)c1	-22%	13%	50µM*	88%	-8%	60%
COc1ccc(N2C(=O)NC(=O)/C(=C/c3ccc([N+](=O)[O-])s3)C2=O)cc1	8.9µM*	x	25µM*	u	40µM*	56µM*
Oc1cc2c(cc1O)[C@H]1c3ccccc3CN[C@H]1CC2	1.4µM*	x	40µM*	x	x	x
Cc1ccc(/C=C2\C(=O)NC(=S)N(c3ccc(F)cc3)C2=O)o1	4µM*	16µM*	45µM*	-17%	56µM*	50µM*
CCOC(=O)c1cc(C)n(CCc2cnc[nH]2)c1C	u	-15%	-3%	-15%	56µM*	u

Bioassay records: PubChem BioAssay, National Center for Advancing Translational Sciences (NCATS)
